Assay outcomes deposited in PubChem BioAssay by Broad Institute.
An excerpt weighted towards active compounds, which were near 3.8% of everything screened.
esBAF inh: blocks esBAF chromatin remodeling in mouse ES cells; 2% of 350,000 active; reporter increase, % at 12.5 µM; Bmi1-luciferase knock-in reporter, 24 h; 100% = twice the neutral-well signal; in the data active = activation above about 40%; inconclusive = no clear call, values can overlap the other calls;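 note: 0% = median of the plate's neutral control wells and 100% = double that signal; a rise in the Bmi1 reporter signal indicates esBAF inhibition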
Wnt act: activators of Wnt/beta-catenin signaling | AID 743398 | activation, % at 9.35 µM | 1.2% of 300,000 active | Wnt/beta-catenin reporter cell assay, activator, plate reader; in the data active = activation above about 30%, passing the limit was not always enough; inconclusive = no clear call, values can overlap the other calls;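 note: 0% = neutral control wells and 100% = positive control wells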
MITF act: MITF TRPM1 promoter activation in melanoma cells; SK-MEL-5 TRPM1-promoter luciferase, 24 h; % of positive control, neutral wells = 0; activation, % at 12.5 µM; 0.75% of 300,000 active;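 active = mean activation of at least 80% with every replicate also reaching 80%; inconclusive = mean reaches 80% but some replicate falls short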;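 note: 0% = neutral control wells and 100% = parthenolide positive control wells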
HSF1 inh: HSF1 inhibition | NIH3T3-HGL HSE-luciferase, MG132-induced, luminescence 8 h; stronger effect = lower value | activity change, negative = inhibition, % at 7.5 µM (by protocol) | 0.77% of 300,000 active;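 active = more than half of replicate wells show activity change below -50%, luminescence cut by over half; inconclusive = some wells, but at most half, below -50%; inactive = no replicate well below -50%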;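 note: luciferase reports HSF-1 transcriptional activity via heat shock element; 0% = median of DMSO wells and -100% = zero luminescence signal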
HSF-1 act: increases HSF-1 driven luciferase reporter signal | NIH3T3-HGL HSF-1 luciferase reporter, MG132, 8 h; 100% = twice DMSO control signal | activation, % at 9 µM | 1.7% of 300,000 active;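 active = mean replicate activation of at least 50% with a set share of replicates each reaching 50%; inconclusive = only one of those two conditions met; inactive = mean below 50% and too few replicates reaching it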;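 note: 0% = median of the neutral control wells and 100% = twice that signal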
esBAF Ring1 qPCR: esBAF inhibition confirmed by Ring1 de-repression | shares compounds with esBAF inh | mouse ESC E14, Ring1 mRNA RT-qPCR fold change | fold change at 33 µM | 550 tested, under 10 active;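 active = Ring1 gene expression raised more than 2-fold over untreated cells in both replicates at either tested dose; inconclusive = only one replicate above 2-fold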;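 note: Ring1 transcript normalised to actin housekeeping signal by TaqMan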
esBAF Fgf4 qPCR: represses Fgf4 in mouse ESCs, confirming esBAF inhibition | shares compounds with esBAF inh | mouse ESC E14, Fgf4 mRNA qPCR fold change; stronger effect = lower value | AID 743177 | Fgf4 expression fold change at 33 µM | 4% of 550 active;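 active = Fgf4 expression under 0.8 fold of control in both repeat measurements at one or both tested doses; inconclusive = under 0.8 fold in just a single repeat measurement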;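 note: Fgf4 transcript normalised to actin in duplex TaqMan qPCR; cells exposed to compound for 24 h before lysis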
Bmi1 derepress: esBAF inhibition confirmed by Bmi1 de-repression; shares compounds with esBAF inh; mouse ESE14 ES cells, Bmi1 mRNA qPCR fold; stronger effect = higher value; fold change at 33 µM; 550 tested, under 10 active; AID 743180;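 active = Bmi1 expression fold change above 6 at either tested concentration, seen in replicate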
A549 tox SP: kills or reduces viability of A549 cells. shares compounds with esBAF inh. A549 cytotoxicity, plate reader. cell viability change % (negative = cytotoxic), % at 25 µM, hits read low. 550 tested, under 10 active. AID 743188; call rule not given here
HepG2 cytotox SP: cytotoxicity in HepG2 cells. shares compounds with esBAF inh. activity change, negative = inhibition, % at 25 µM. 4% of 550 active. plate reader; stronger effect = lower value; in the data active = activity change below about -50%
HEK293 cytotox SP: HEK293 cell cytotoxicity at single point; 3% of 550 active; activity change, negative = inhibition, % at 25 µM, hits read low; plate reader; shares compounds with esBAF inh; in the data active = activity change below about -38%, passing the limit was not always enough
Starred values were filed as active, the others as inactive; ? = inconclusive; · = no result given.

SMILES	esBAF inh	Wnt act	MITF act	HSF1 inh	HSF-1 act	esBAF Ring1 qPCR	esBAF Fgf4 qPCR	Bmi1 derepress	A549 tox SP	HepG2 cytotox SP	HEK293 cytotox SP
Cc1noc(C)c1C(=O)Nc1nc2ccccc2s1	72.1*	7.9	74.7	·	·	1.26	1.11	1.58	-19.1	7.9	-28.5
O=C(Cc1ccncc1)NCC[C@H]1CC[C@@H](NC(=O)C2CCCC2)[C@@H](CO)O1	0.3	·	·	·	·	·	·	·	·	·	·
COc1cc(C(=O)NNC(=O)c2ccc(NC(C)=O)cc2)cc(OC)c1OC	·	0.6	1.7	-5.7	0.5	·	·	·	·	·	·
Cc1ccc(S(=O)(=O)Nc2cccc3c2O[C@@H](CN(C)Cc2ccc(C(F)(F)F)cc2)[C@H](C)CN([C@H](C)CO)C3=O)cc1	-1.2	·	·	·	·	·	·	·	·	·	·
COc1ccc2c(CN(C)Cc3ccccc3)cc(=O)oc2c1	57.2*	16.4	·	·	·	1.13	0.876	1.83	-13.4	-64.8*	-19.4
CC(C)NC(=O)N[C@H]1C=C[C@@H](CC(=O)NCc2ccc(Oc3ccccc3)cc2)O[C@@H]1CO	6.3	·	·	·	·	·	·	·	·	·	·
O=C(O)c1ccc2noc(-c3ccccc3)c2c1	81.5*	·	52.6	1.7	26.4	1.06	?	1.51	3.0	9.3	2.0
CCN1C(=O)C(=CC=CN(C)c2ccccc2)SC1=S	83.9*	7.0	·	·	·	1.06	0.932	1.46	-18.8	-8.1	-9.7
COc1ccc(-c2ccc3oc(-c4ccsc4)cc(=O)c3c2)cn1	68.2*	47.9*	137.8*	·	·	1.36	0.939	1.47	-0.7	-21.8	-2.5
CC(C)NC(=O)NCC[C@H]1CC[C@@H](NC(=O)CCN2CCCCC2)[C@@H](CO)O1	-3.3	·	·	·	·	·	·	·	·	·	·
O=C(Nc1ccc(Cl)c(Cl)c1)Nc1ccccc1O	73.6*	10.0	·	46.8	92.4*	1.65	?	1.73	4.6	-5.5	3.8
O=C(C[C@@H]1CC[C@@H]2[C@H](COC[C@H](O)CN2C(=O)Nc2ccc(C(F)(F)F)cc2)O1)NCCc1ccncc1	-2.5	·	·	·	·	·	·	·	·	·	·
O=C(NCc1ccc2c(c1)OCO2)c1ccccc1Cl	7.9	-0.2	8.0	0.0	20.9	·	·	·	·	·	·
COC(=O)c1ccc2[nH]c(C(C)(C)O)c(C)c2c1	56.8*	19.6	74.9	9.0	16.6	1.41	1	1.39	-0.8	-13.5	-3.6
CO[C@@H]1CN(C)C(=O)c2cc(NC(C)=O)ccc2OC[C@H](C)N(C(=O)c2cnccn2)C[C@H]1C	-0.4	·	·	·	·	·	·	·	·	·	·
O=C(Nc1ccc(Oc2cccnc2)cc1)c1ccccc1Cl	·	2.1	18.5	·	·	·	·	·	·	·	·
CCN(CC)c1nc(C=Cc2ccc(N(C)C)cc2)c2nccnc2n1	·	-0.5	·	·	·	·	·	·	·	·	·
COc1ccc(CN(C)C[C@H]2Oc3ccc(NC(=O)Nc4ccc(F)cc4)cc3C(=O)N([C@@H](C)CO)C[C@@H]2C)cc1	5.3	·	·	·	·	·	·	·	·	·	·
O=C(COc1ccc(/C=N/NC(=O)c2cc3ccccc3o2)cc1Br)Nc1ccccc1	?	·	-92.9	25.2	49.2	0.857	?	5.08	-121.3*	-75.3*	-121.0*
O=C(NC1CCCCC1)N1CCc2ccccc2C1	67.0*	9.8	77.1	7.8	12.9	1.14	1	1.87	-7.5	-25.5	-11.1
Cn1c(COc2ccccc2)nc2ccccc21	57.2*	42.3*	·	14.2	14.1	1.04	0.894	1.52	-19.7	-23.4	-20.8
C[C@@H]1CN([C@@H](C)CO)C(=O)c2ccccc2-c2ccccc2CO[C@H]1CN(C)C(=O)[C@H](C)c1ccccc1	-0.9	·	·	·	·	·	·	·	·	·	·
